# Assay outcomes: PubChem, National Center for Advancing Translational Sciences (NCATS)
# Rows were chosen to be rich in hits. Some 10% of all compounds tested hit in one or more screens of this group.
# NIH3T3 tox: Cytotoxic Profiling in NIH 3T3 Cell Line of Diverse Libraries Using Quantitative High-Throughput Screening | actives 4.3% (n = 94,000) | AID 1345082, 2018 | NIH 3T3 viability, CellTiter-Glo ATP luminescence, 48-72 h | Potency, µM (doses to about 96.7 µM), most hits filed as inhibitors; further: nearly all actives have a fitted effect of over 55% in size
#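 First NIH 3T3 cells are plated at 400 cells/well; next compound is pinned in; then plates incubate 48 or 72 hr at 37 °C; finally CellTiter-Glo is added and luminescence read after 10 min.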
# NPR1 antag: Natriuretic polypeptide receptor (hNpr1) antagonism - Primary qHTS; Potency, µM (top dose mostly 46.3 µM), actives largely listed as inhibitors; actives 1.6% (n = 76,000); AID 1347048, 2019; HEK293 hNpr1 GloSensor cGMP, ANP-stimulated luminescence; calls by dose curve; further: nearly all actives have a fitted effect of over 60% in size
#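 HEK293 cells stably expressing human Npr1 and cGMP GloSensor pGS-40F, loaded 2 h with 2% GloSensor reagent, given compound 30 min at room temperature. Luminescence read before and 20 min after 0.1 nM hNppA.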
# GPT2 inh: Primary qHTS assay for inhibitors of Glutamate pyruvate transaminase 2 (GPT2); Alanine aminotransferase 2 (Homo sapiens), Q8TD30; Recombinant GPT2, coupled pyruvate oxidase/HRP Amplex Red fluorescence; actives 0.25% (n = 100,000); AID 1671188, 2021; Potency, µM (top dose mostly 57.7 µM), most hits filed as inhibitors; further: nearly all actives have a fitted effect of over 60% in size
#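 Inhibition is scored from Amplex Red fluorescence generated when pyruvate oxidase and HRP act on pyruvate released by GPT2. Reactions contain 10ng/uL enzyme, 250uM a-KG and 2mM L-alanine and run 30 min at room temperature.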
# FLuc inh: Firefly luciferase inhibition profiling of diverse chemical library using quantitative high-throughput screening. Luciferin 4-monooxygenase (Photinus pyralis), P08659. purified P. pyralis luciferase, luminescence, biochemical. Potency, µM (highest dose often 115 µM), actives largely listed as inhibitors. actives 2.5% (n = 76,000). AID 1347043, 2019; further: nearly all actives have a fitted effect of over 65% in size
# Target sequence (P08659 whole entry, looked up): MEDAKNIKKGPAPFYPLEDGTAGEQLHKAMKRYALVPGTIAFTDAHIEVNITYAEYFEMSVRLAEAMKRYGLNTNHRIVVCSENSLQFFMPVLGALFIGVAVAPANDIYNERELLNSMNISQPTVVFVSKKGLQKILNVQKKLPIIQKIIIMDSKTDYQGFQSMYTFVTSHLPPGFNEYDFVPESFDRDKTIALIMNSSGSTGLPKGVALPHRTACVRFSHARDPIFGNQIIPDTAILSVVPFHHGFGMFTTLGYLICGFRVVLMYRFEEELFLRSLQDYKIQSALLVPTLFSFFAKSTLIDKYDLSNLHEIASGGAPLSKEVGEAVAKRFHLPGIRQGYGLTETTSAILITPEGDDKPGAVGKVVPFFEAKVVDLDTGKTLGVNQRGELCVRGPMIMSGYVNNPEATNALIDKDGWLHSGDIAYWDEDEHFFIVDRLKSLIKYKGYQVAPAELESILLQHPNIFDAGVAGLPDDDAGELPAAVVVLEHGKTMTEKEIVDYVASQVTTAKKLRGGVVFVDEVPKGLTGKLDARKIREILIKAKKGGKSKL
#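 Purified 10nM P. pyralis luciferase with 10uM D-luciferin and 10uM ATP in 50mM Tris acetate pH 7.5, 10mM Mg acetate, 0.01% Tween-20, 0.05% BSA. qHTS titration; luminescence read by CCD imager.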
# HEK293 tox: Cytotoxic Profiling in HEK 293 Cell Line of Diverse Libraries Using Quantitative High-Throughput Screening; AID 1345083, 2018; Potency, µM (series often up to 115 µM), actives largely listed as inhibitors; HEK 293 viability, ATP luminescence (CellTiter-Glo), 48-72 h; actives 6.6% (n = 94,000); further: nearly all actives have a fitted effect of over 60% in size
#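 qHTS cytotoxicity; HEK 293, 250 cells/well; compound pinned; 48 or 72 hr, 37 degree Celsius, 5% CO2, 95% humidity; CellTiter-Glo, 10 min RT; luminescence (ATP).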
# Hits are given with their value; . = inactive; ? = inconclusive; / = no result given; [ ] = dose if it differs, or a comment. Unless noted, the call rests on the fitted dose curve; in most records, active means well fitted curve in the direction sought with a large enough effect; inconclusive means small, poorly fitted or top-dose-only effect, or another doubt; inactive means no such curve, though single readings can be large; an effect the other way counts as inactive or inconclusive.
SMILES,NIH3T3 tox,NPR1 antag,GPT2 inh,FLuc inh,HEK293 tox
Cc1cccc(C(=O)NC2CCN(c3cc(-c4ccc(F)cc4)[nH]n3)C2)c1 (centres undefined),?,.,?,.,?
COc1cccc(C(=O)N2CCC(N3C(=O)c4c(c(C)nn4-c4ccccc4)C3C(C)C)CC2)c1 (centres undefined),35.5µM,/,/,/,44.7µM
C=CCN(CC=C)C(=O)C1(Oc2cccnc2C)CCNCC1,.,.,.[11.5 µM],.,.
COc1cccc(-c2cc(C3CCN(C(=O)Nc4ccc(C)cc4C)CC3)[nH]n2)c1,?,.,.,.,44.7µM
O=C(NC1CCN(Cc2ccccc2)CC1)c1cccc2c1CCN2C(=O)c1ccccc1,?,.,.,.,39.8µM
CCOCC1(C)COc2ccc(C(=O)NCCc3ccccc3)cc2N1 (centres undefined),?,.,.,22µM,?
COc1ccc(CNC[C@H]2Cn3cc(-c4ccccc4)nc3CO2)cc1,?,.,.,.,?
CCN1c2cc(C(=O)Nc3cccc(Cl)c3)ccc2C(=O)N2CCCCC21 (centres undefined),?,.,.,.,31.6µM
Cn1cc(CN2C[C@@H](F)[C@@H](OCc3nc4ccc(F)cc4[nH]3)C2)cn1,.,.,.,.,.
Cc1cccc(OCC(=O)N2CCC(c3n[nH]c(=O)n3-c3ccccc3)CC2)c1,7.1µM,.,.,.,.
CCN1c2cc(C(=O)Nc3ccc(C)c(F)c3)ccc2C(=O)N2CCCCC21 (centres undefined),28.2µM,.,.,.,?
Cc1ccc(C(=O)Nc2ccc3c(N4CCCCC4)ncnc3c2)cc1F,?,.,.,.,?
Cc1ccc(Nc2ccnc(N3CCN(C(=O)c4ccc(C)cc4)CC3)n2)cc1,?,/,.,/,?
O=C1OC[C@@H]2CCN(Cc3ccccn3)Cc3ccccc3N12,.,.,.,.,.
CC(C)(C)CN1CCOC[C@H]1c1ncc(-c2cccc(Cl)c2)[nH]1,89µM,.,.,.,100µM
C=C[C@H]1[C@H](O[C@@H]2O[C@H](CO)[C@@H](O)[C@H](O)[C@H]2O)OC=C(C(=O)OC)[C@H]1C[C@@H]1c2cc(O)c(O)cc2CCN1C(C)=O,/,/,3.16µM,/,/
Cc1ccc(NC(=O)Cn2ccn3nc4c(c3c2=O)CCCC4)cc1Cl,.,.,.,.,.
CCc1cccc(NC(=O)c2cc3n(n2)CC(c2ccc(Cl)cc2)OC3)c1 (centres undefined),?,?,.,.,?
COc1cc(OC)cc(C(=O)NC2CCCN(c3cc(-c4ccccc4)[nH]n3)C2)c1 (centres undefined),?,.,.,25.1µM,39.8µM
CCN(CC)C(=O)/C(C#N)=C/c1cc(O)c(O)c([N+](=O)[O-])c1,/,/,8.9µM,/,/
Cc1ccc([S+](=O)([O-])NC[C@@H]2CC[C@H]3C[C@@H]2C3(C)C)cc1,?,?,.,.,?
CC1=C[C@@H](CNCc2cccnc2)[C@H](C(C)C)C[C@H]1Cc1nnc(-c2ccncc2)o1,?,.,.,.,?
Cn1ncc2c(C(=O)NCc3ccc(Cl)cc3)cc(-c3cccc(F)c3)nc21,32µM,/,/,/,40µM
O=C(CCc1nnn2c1CN(C(=O)Nc1ccc3c(c1)OCCO3)CC2)N1CCCC1,.,.,.,.,.
CC1=C[C@@H](CN(C)CCN(C)C)[C@H](C(C)C)C[C@H]1Cc1nnc(-c2ccccc2)o1,28.2µM,.,.,.,44.7µM
SMILES,NIH3T3 tox,NPR1 antag,GPT2 inh,FLuc inh,HEK293 tox
O=C(c1ccccc1)N1CCN(C(=O)c2cccc(-c3ccccn3)c2)CC1,.,/,.,/,.
COc1ccc(C(=O)NC2CCN(c3cc(-c4ccc(Cl)cc4)[nH]n3)C2)cc1F (centres undefined),?,.,.,.,39.8µM
CC1=C[C@@H](CNCc2ccncc2)[C@H](C(C)C)C[C@H]1Cc1nnc(-c2ccc(C)cc2)o1,?,?,.,.,?
CN(Cc1ccccc1)Cc1nnc(C(=O)N2CCC[C@@H]2c2ccc(Br)cc2)n1Cc1ccccc1,18µM,.,.,.,32µM
Cc1ccccc1C(=O)N1CCc2nc(C3CC3)nc(-c3ccc(O)cc3)c2CC1,.,.,.,.,.
NC(=O)c1cccc(CN2CCC3(Cc4ccccc4N(C(=O)C4CCCC4)C3)C2)c1 (centres undefined),.,/,.,/,79µM
COc1ccc(CN2CC[C@@H](CO)N(C)c3nc(C)ccc3C2)cc1,.,.,.,.,?
O=C(NCc1ccccc1Cl)c1nc2sccn2c1-c1ccc(C(F)(F)F)cc1,?,/,.,/,?
O=C(Nc1ccc2c(c1)OCCO2)N1c2ccccc2CC1c1nc(C2CC2)no1 (centres undefined),.,.,.,13µM,?
Cc1ccc(C(=O)N2CCN(Cc3ccccc3-c3cccnc3)CC2)cc1,?,/,.,/,?
CC(C)(C)C(=O)NC1CCN(Cc2ccc(-c3ccsc3)cc2)C1 (centres undefined),?,/,.,/,?
O=C(NCc1cccs1)c1nc2sccn2c1-c1cccc(C(F)(F)F)c1,?,/,.,/,?
Cc1ccc(C2=NC3(CCN(C(=O)c4ccccc4Cl)CC3)ON2)cc1,.,?,.,32µM,.
O=C(C1CCCC1)N1CC2(CCN(CC3CCCCC3)C2)Cc2ccccc21 (centres undefined),32µM,/,.,/,?
CN(C)Cc1ccc(-c2cc3c(ccn3C)c(C(=O)NCc3cccnc3)n2)cc1,?,.,.,.,?
O[C@@H]1C[C@@H](c2nc(-c3ccccc3)no2)N(Cc2ccccc2)C1,?,.,.,.,.
